Drawing on PMC7862700, “An all-to-all approach to the identification of sequence-specific readers for epigenetic DNA modifications on cytosine”, this text covers binding signal for 1 sequence.

Common to all, as to assay: DAPPL (digital affinity profiling via proximity ligation, sequencing); 10 mM Tris-HCl pH 7.5, 50 mM NaCl, 1 mM DTT, 4% glycerol, room temperature, 30 min; GST-TFs on glutathione beads, 16-mer random dsDNA library, 0.1% formaldehyde crosslink after washing; high values mean tight binding
The target in one assay is T1, FEV (Homo sapiens, UniProt Q99581 1-238).
T1 sequence: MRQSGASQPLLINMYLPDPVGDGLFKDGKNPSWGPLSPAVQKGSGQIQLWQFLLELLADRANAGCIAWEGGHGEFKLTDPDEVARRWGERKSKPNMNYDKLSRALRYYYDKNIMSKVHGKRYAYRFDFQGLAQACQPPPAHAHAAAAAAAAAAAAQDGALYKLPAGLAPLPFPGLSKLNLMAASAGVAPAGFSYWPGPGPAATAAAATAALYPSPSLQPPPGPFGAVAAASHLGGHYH
As to conditions: protein: recombinant; tags: N-terminal GST; dsDNA, one strand shown. The method in brief: (§1)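 Binding signal is given per hexamer as its read frequency for a factor divided by its frequency in the tag-only sample. GST-fused human transcription factors were expressed in yeast, captured on glutathione beads, barcoded with DNA and pooled with that sample, then incubated with 200 nmole of a 16-mer random double-stranded DNA library in Tris/NaCl/DTT/glycerol buffer for 30 min at room temperature. The pools were then washed, crosslinked, proximity-ligated, amplified by PCR and sequenced on an Illumina NextSeq500.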

In the next assay the target is ETV5 (Homo sapiens, UniProt P41161 1-510). The conditions noted are these: protein: recombinant; tags: N-terminal GST; dsDNA, one strand shown. Put shortly: as §1
For a further assay, the target named is HSF1 (Homo sapiens, UniProt Q00613 1-529). The conditions noted are these: protein: recombinant; tags: N-terminal GST; chain copies: 3; dsDNA, one strand shown. Put shortly: as §1
For a further assay, the target named is T2, SPIC (Homo sapiens, UniProt Q8N5J4 1-248).
T2 sequence: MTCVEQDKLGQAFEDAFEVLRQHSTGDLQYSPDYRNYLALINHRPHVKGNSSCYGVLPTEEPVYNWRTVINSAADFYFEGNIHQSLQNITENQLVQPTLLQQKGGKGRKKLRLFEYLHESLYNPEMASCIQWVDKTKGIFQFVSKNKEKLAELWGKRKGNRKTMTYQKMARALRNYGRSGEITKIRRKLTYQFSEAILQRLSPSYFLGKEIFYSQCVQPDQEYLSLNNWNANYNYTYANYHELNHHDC
As to conditions: protein: recombinant; tags: N-terminal GST; dsDNA, one strand shown. The method in brief:
as §1

In the next assay the target is ELF4 (Homo sapiens, UniProt Q99607 1-663). As to conditions: protein: recombinant; tags: N-terminal GST; dsDNA, one strand shown. Put shortly:
as §1

Another assay concerns the target T3, ELK4 (Homo sapiens, UniProt P28324-2 1-405).
T3 sequence: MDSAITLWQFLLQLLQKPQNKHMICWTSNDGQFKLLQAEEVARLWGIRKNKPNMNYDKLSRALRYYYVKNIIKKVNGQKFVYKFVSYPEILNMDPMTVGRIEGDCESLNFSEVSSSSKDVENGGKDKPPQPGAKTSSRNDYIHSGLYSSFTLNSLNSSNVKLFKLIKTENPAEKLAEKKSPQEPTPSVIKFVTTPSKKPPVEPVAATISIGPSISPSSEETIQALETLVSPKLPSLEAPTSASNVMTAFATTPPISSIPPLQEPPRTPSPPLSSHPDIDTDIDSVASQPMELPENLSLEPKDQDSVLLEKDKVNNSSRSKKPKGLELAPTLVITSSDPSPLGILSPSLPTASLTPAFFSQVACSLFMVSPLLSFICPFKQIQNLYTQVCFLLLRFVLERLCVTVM
The conditions noted are these: protein: recombinant; tags: N-terminal GST; dsDNA, one strand shown. The method in brief: as §1

A further assay deals with T4, ETV2 (Homo sapiens, UniProt O00321 1-342).
T4 sequence: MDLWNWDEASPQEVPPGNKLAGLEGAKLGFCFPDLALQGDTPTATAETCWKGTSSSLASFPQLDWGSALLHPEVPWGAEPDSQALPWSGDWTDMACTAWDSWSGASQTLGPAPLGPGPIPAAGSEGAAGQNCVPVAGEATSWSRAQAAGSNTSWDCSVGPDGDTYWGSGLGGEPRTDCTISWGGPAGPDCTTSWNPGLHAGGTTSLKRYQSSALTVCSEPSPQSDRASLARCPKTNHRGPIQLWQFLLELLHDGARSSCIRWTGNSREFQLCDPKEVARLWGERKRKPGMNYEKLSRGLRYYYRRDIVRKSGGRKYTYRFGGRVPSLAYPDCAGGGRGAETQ
The conditions noted are these: protein: recombinant; tags: N-terminal GST; dsDNA, one strand shown. Put shortly: as §1

The target in the next assay is T5, ELF3 (Homo sapiens, UniProt P78545 1-371).
T5 sequence: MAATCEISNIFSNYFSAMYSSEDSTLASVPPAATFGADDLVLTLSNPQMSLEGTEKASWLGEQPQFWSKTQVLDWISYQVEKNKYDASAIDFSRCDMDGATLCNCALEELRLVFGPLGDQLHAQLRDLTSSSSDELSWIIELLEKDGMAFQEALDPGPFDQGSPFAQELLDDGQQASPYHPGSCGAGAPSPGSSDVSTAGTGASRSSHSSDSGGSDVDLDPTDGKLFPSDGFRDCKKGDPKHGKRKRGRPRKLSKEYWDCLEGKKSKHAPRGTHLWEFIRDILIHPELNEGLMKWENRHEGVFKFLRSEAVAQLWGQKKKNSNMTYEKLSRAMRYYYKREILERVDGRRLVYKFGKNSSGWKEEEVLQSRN
As to conditions: protein: recombinant; tags: N-terminal GST; dsDNA, one strand shown. The method in brief: as §1

A further assay concerns the target CRX (Homo sapiens, UniProt O43186 1-299). As to conditions: protein: recombinant; tags: N-terminal GST; dsDNA, one strand shown. The method in brief: as §1
A further assay addresses ETV1 (Homo sapiens, UniProt P50549 1-477). The conditions noted are these: protein: recombinant; tags: N-terminal GST; dsDNA, one strand shown. Put shortly:
as §1

In another assay the target is T6, ERF (Homo sapiens, UniProt P50548 1-548).
T6 sequence: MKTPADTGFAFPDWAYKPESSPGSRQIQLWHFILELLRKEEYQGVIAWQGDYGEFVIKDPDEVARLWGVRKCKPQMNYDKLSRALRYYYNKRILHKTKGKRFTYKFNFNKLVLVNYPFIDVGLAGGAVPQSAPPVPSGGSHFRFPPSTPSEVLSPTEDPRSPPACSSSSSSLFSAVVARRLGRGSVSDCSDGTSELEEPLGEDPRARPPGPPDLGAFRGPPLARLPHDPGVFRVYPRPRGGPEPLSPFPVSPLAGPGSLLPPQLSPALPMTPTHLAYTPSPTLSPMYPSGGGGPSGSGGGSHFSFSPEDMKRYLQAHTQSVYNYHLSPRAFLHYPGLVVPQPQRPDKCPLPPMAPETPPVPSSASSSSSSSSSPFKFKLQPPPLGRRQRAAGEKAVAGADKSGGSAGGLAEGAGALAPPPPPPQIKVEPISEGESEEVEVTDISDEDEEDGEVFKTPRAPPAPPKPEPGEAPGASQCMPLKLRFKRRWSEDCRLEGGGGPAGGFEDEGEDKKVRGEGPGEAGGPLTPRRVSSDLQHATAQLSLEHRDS
The conditions noted are these: protein: recombinant; tags: N-terminal GST; dsDNA, one strand shown. Put shortly:
as §1

Another assay addresses T7, ETV3L (Homo sapiens, UniProt Q6ZN32 1-361).
T7 sequence: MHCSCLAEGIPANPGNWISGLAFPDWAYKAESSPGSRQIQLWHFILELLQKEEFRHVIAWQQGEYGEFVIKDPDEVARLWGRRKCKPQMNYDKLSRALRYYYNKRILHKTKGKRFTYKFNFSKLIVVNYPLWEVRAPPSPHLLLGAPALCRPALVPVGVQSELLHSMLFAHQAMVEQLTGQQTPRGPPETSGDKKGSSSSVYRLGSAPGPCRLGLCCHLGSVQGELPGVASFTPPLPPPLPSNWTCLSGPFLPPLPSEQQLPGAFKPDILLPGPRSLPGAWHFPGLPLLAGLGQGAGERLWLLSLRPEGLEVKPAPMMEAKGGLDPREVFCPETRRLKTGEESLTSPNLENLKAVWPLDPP
The conditions noted are these: protein: recombinant; tags: N-terminal GST; dsDNA, one strand shown. The method in brief: as §1

The target of another assay is T8, ETS2 (Homo sapiens, UniProt P15036 1-469).
T8 sequence: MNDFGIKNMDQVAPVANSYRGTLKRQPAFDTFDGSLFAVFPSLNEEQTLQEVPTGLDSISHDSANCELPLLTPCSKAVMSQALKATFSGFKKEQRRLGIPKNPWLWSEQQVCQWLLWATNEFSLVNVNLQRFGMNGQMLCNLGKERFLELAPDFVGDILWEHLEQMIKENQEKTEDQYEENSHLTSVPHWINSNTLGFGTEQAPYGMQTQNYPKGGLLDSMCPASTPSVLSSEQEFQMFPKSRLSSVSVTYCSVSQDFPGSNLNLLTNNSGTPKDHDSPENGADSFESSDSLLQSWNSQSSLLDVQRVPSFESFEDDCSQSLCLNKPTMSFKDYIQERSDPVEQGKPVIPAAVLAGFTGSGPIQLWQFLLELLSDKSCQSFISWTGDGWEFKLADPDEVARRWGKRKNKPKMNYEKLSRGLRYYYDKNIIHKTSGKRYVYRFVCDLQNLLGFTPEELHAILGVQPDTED
The conditions noted are these: protein: recombinant; tags: N-terminal GST; dsDNA, one strand shown. Put shortly:
as §1

Another assay deals with T9, SPDEF (Homo sapiens, UniProt O95238 1-335).
T9 sequence: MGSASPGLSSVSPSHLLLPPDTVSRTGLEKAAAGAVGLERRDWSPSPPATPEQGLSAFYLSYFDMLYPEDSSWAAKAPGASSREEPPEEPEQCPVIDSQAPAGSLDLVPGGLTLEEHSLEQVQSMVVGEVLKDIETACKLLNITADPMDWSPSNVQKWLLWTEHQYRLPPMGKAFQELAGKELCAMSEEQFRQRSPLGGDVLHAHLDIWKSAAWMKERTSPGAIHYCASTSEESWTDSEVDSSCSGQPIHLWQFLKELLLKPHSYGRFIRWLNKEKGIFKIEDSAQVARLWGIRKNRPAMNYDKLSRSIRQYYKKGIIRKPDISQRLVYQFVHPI
The conditions noted are these: protein: recombinant; tags: N-terminal GST; dsDNA, one strand shown. The method in brief:
as §1

The next assay has as its target T10, ETV7 (Homo sapiens, UniProt Q9Y603 1-341).
T10 sequence: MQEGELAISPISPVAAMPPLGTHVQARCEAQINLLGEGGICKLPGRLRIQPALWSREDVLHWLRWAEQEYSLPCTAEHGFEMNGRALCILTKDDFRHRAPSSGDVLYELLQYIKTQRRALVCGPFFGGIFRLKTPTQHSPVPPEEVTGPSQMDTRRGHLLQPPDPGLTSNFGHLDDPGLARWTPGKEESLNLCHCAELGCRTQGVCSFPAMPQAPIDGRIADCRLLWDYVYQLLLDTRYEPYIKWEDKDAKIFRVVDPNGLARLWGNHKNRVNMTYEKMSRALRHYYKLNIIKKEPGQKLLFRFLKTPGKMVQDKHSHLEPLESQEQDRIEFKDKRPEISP
As to conditions: protein: recombinant; tags: N-terminal GST; dsDNA, one strand shown. Put shortly: as §1

The next assay concerns the target T11, ELF5 (Homo sapiens, UniProt Q9UKW6-2 1-255).
T11 sequence: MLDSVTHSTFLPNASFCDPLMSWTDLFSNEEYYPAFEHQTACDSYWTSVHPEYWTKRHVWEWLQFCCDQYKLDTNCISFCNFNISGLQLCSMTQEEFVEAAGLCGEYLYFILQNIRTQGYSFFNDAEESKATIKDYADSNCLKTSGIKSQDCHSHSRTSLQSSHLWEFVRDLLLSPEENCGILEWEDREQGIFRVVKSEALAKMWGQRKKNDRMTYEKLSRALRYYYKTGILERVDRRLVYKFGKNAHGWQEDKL
The conditions noted are these: protein: recombinant; tags: N-terminal GST; dsDNA, one strand shown. Put shortly:
as §1

Another assay addresses T12, ETV3 (Homo sapiens, UniProt P41162-2 1-143).
T12 sequence: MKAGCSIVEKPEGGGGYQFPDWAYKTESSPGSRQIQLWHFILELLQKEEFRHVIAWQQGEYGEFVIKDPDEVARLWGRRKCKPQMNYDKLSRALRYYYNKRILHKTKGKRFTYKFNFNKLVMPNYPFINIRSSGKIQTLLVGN
As to conditions: protein: recombinant; tags: N-terminal GST; dsDNA, one strand shown. Put shortly: as §1

A further assay deals with ETV6 (Homo sapiens, UniProt P41212 1-452). The conditions noted are these: protein: recombinant; tags: N-terminal GST; dsDNA, one strand shown. The method in brief:
as §1

Chain of ETV5 (P41161 whole entry): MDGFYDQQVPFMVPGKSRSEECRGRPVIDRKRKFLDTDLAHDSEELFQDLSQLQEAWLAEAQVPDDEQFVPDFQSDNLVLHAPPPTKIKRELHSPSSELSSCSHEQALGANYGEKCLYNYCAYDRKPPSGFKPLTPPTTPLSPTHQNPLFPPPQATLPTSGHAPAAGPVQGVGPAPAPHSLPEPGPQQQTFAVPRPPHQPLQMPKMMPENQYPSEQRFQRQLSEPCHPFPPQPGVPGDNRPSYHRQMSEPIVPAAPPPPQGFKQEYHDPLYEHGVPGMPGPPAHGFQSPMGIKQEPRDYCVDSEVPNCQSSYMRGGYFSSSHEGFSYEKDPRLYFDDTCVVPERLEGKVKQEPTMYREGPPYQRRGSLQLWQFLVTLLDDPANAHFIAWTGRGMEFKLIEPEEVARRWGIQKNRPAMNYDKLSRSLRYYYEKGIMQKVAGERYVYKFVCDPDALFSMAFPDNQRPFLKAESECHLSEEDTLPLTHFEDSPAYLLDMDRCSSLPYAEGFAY
Chain of HSF1 (Q00613 whole entry): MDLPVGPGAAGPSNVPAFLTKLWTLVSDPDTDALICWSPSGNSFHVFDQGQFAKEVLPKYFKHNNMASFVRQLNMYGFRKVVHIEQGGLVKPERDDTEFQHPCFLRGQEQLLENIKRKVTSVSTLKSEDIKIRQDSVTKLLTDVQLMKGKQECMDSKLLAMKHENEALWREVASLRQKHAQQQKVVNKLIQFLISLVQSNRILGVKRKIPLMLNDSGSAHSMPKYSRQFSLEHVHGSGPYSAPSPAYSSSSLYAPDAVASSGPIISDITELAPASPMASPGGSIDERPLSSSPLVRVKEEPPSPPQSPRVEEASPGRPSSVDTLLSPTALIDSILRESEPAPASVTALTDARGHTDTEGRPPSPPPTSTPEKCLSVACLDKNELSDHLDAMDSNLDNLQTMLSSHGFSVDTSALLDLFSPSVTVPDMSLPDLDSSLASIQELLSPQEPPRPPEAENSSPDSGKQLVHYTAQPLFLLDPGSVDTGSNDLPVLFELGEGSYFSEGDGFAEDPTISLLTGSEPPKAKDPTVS
Chain of ETV1 (P50549 whole entry): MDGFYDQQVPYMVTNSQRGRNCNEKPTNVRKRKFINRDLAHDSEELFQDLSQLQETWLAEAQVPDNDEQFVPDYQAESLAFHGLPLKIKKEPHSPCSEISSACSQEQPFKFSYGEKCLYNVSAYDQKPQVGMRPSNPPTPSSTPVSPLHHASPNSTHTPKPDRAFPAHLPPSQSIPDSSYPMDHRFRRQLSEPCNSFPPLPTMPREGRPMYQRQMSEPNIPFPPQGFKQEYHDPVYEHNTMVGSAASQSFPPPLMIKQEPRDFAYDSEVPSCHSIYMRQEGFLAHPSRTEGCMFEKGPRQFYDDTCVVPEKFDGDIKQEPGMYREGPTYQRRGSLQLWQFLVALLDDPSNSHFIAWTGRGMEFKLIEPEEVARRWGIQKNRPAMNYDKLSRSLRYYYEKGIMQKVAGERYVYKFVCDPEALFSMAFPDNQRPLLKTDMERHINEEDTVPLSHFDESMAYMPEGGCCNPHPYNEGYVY
Chain of ETV6 (P41212 whole entry): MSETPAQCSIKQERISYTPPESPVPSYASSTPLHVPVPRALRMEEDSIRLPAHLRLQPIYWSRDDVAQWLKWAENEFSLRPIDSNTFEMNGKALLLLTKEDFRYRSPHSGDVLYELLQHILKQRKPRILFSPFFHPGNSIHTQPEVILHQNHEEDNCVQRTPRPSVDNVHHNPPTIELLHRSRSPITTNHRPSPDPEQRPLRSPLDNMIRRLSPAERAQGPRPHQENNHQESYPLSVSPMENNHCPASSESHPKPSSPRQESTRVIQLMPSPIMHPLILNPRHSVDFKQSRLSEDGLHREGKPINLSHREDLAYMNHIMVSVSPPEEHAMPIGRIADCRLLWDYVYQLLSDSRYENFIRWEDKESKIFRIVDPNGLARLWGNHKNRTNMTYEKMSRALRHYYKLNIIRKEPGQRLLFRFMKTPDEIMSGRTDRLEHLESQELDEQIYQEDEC
Chain of ELF4 (Q99607 whole entry): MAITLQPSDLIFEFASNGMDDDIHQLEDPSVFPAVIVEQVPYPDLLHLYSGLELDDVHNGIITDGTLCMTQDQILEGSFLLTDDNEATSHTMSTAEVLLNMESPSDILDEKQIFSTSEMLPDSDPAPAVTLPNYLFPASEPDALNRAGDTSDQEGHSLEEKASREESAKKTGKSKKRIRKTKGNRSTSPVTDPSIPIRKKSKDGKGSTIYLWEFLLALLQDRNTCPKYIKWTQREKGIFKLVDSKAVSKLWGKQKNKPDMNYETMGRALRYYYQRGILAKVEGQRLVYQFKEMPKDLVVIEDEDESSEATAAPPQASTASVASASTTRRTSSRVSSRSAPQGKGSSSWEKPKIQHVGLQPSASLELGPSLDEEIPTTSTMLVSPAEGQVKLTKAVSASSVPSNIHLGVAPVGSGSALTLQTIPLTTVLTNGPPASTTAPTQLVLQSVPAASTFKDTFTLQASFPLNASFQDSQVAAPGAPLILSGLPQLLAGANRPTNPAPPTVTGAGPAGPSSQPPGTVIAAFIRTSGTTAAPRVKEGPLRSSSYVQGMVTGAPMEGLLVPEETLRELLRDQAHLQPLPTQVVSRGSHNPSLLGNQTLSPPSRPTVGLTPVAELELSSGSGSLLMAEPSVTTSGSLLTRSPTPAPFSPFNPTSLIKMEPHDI
Chain of CRX (O43186 whole entry): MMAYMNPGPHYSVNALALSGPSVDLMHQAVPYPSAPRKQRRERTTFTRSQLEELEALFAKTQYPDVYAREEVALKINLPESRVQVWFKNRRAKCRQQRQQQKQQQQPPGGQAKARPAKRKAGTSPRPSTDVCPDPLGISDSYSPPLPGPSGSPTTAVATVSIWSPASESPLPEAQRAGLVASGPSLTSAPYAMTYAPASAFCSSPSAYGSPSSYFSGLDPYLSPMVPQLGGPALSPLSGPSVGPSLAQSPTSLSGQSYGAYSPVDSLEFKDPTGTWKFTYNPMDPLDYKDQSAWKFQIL

Regarding ATACAT, the binding signal is 1.29 fold enrichment (6-mer frequency, TF over GST control) with FEV; 1.23 fold enrichment (6-mer frequency, TF over GST control) in the assay with ETV5; 1.01 fold enrichment (6-mer frequency, TF over GST control) with HSF1; 1.15 fold enrichment (6-mer frequency, TF over GST control) with SPIC; 1.33 fold enrichment (6-mer frequency, TF over GST control) with ELF4; 1.31 fold enrichment (6-mer frequency, TF over GST control) with ELK4. The binding signal in the assay with ETV2 was 1.33 fold enrichment (6-mer frequency, TF over GST control); in the assay with ELF3, 1.15 fold enrichment (6-mer frequency, TF over GST control); with CRX, 1.06 fold enrichment (6-mer frequency, TF over GST control); in the assay with ETV1, 1.33 fold enrichment (6-mer frequency, TF over GST control); with ERF it was 1.27 fold enrichment (6-mer frequency, TF over GST control); in the assay with ETV3L, 1.2 fold enrichment (6-mer frequency, TF over GST control). The binding signal is 1.24 fold enrichment (6-mer frequency, TF over GST control) with ETS2; 1.6 fold enrichment (6-mer frequency, TF over GST control) in the assay with SPDEF; 1.36 fold enrichment (6-mer frequency, TF over GST control) with ETV7; 1.29 fold enrichment (6-mer frequency, TF over GST control) with ELF5; 1.26 fold enrichment (6-mer frequency, TF over GST control) in the assay with ETV3; 1.28 fold enrichment (6-mer frequency, TF over GST control) with ETV6.
